Reference: PubChem BioAssay (NCATS)
Records with an inconclusive call do not appear. Active and inactive are the calls of the source. Calls come from the whole dose curve; as a rule, active = well fitted inhibition curve with a large enough effect; inconclusive = small, poorly fitted or top-dose-only effect; inactive = flat fitted curve, though single readings scatter.

Biological target: Tyrosyl-DNA phosphodiesterase 1 (Homo sapiens) (UniProt Q9NUW8)
Test: Confirmation Assay for Inhibitors of Tyrosyl-DNA Phosphodiesterase (TDP1) (AID 489007); note: nearly all actives have a fitted effect of over 40% in size
Details: recombinant human TDP1 enzymatic activity, dose-response
Procedure, shortened: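 Recombinant human Tdp1 (1 nM final), expressed in E. coli, preincubated 15 min with compound. Then 15 nM 5'-biotin/3'-phosphotyrosine-FITC DNA substrate added for 5 min at room temperature. AlphaScreen beads (10 ug/ml) added for 10 min; cleavage gives signal loss.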
Potency is the fitted concentration of half-maximal effect.

Tyrosyl-DNA phosphodiesterase 1 (Homo sapiens), sequence (Q9NUW8 whole entry, looked up): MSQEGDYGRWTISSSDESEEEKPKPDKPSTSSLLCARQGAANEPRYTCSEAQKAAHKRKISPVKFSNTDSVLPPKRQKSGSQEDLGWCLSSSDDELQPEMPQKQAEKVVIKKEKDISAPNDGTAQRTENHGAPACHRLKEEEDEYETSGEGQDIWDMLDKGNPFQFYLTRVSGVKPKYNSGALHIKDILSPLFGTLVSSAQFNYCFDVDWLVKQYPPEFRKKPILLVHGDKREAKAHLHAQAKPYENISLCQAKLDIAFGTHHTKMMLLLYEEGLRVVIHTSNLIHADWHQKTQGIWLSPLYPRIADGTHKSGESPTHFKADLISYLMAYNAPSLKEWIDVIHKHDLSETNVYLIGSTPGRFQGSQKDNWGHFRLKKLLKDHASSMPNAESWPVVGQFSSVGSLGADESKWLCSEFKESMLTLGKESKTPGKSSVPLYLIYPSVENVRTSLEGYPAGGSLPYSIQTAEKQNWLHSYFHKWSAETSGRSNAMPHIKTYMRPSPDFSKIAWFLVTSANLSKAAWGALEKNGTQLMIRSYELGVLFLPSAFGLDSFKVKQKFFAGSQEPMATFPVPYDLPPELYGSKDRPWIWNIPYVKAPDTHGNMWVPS

Potency, active:
O=C(O)CCC(=O)N(Cc1cccs1)Cc1cccs1 112 µM
Clc1ccc(N2N=C(c3cccs3)CC2c2ccco2)cc1 (stereo not drawn) 11.2 µM
NC(=O)c1oc2ccccc2c1NC(=O)c1nc2ccccc2s1 15.8 µM
Cc1cccc(N2CCN(S(=O)(=O)c3ccc4[nH]c(=O)c(=O)[nH]c4c3)CC2C)c1 (stereo not drawn) 39.8 µM
CCC(=O)c1ccc(CCCCCC(=O)O)s1 31.6 µM
Cc1cc(C(=O)O)ccc1-c1ccc(/C=C2\NC(=O)N(Cc3ccc(F)cc3)C2=O)o1 4.47 µM
O=C(/C=C/c1c(Cl)nc2ccccn12)N1CCN(c2ccc(F)cc2)CC1 35.5 µM
Cc1ccc(NC(=O)c2noc3c2CCC3)cc1C 12.6 µM
S=c1[nH]nc(-c2cccnc2)n1/N=C/c1ccc(Br)s1 63.1 µM
Cc1ccc2nc(-c3ccncc3)cc(C(=O)Nc3ccc(OC(F)F)cc3)c2c1 70.8 µM
O=C(COc1ccc2oc(-c3ccccc3)cc(=O)c2c1)NCc1ccco1 44.7 µM
O=C(O)c1cccc(-n2cccc2/C=C2\SC(=O)N(Cc3ccccc3F)C2=O)c1 11.2 µM
O=C(N/N=C/c1ccc2c(c1)OCO2)c1cc2ccccc2o1 12.6 µM
O=C(COc1ccc2oc(-c3ccco3)cc(=O)c2c1)N1CCCCC1 79.4 µM
CC(=C/C(=O)O)/C=C/c1ccc(Cl)o1 39.8 µM
O=C(CSc1nnc(SCc2ccc(Cl)cc2)s1)N/N=C/c1c[nH]c2ccccc12 5.01 µM
Nc1ccc(Nc2ccccc2)c(S(=O)(=O)O)c1 7.94 µM
Nc1nonc1-c1nc2ccccc2n1CC(=O)N/N=C/c1ccc(-c2cccc(C(=O)O)c2)o1 14.1 µM
CC1=N/C(=C/c2ccco2)C(=O)O1 3.55 µM
O=C1CC(=O)N(Cc2ccco2)C(=S)N1 15.8 µM
CCCCCc1nnc(NC(=O)Cc2cccs2)s1 25.1 µM
O=C(O)Cc1ccc(NC(=O)C2CC=CCC2C(=O)O)cc1 (stereo not drawn) 14.1 µM
COc1ccc2cc(C(=O)Nc3ccccc3)sc(=O)c2c1OC 56.2 µM
